Results filed as inconclusive are left out. A number with no mark means an inactive call. Calls come from the whole dose curve; as a rule, active = well fitted inhibition curve with a large enough effect; inconclusive = small, poorly fitted or top-dose-only effect; inactive = flat fitted curve, though single readings scatter. Where a SMILES comes first, the peptide text is derived from it. Bridges are numbered along the chain shown (N, C = ends). [ ]: non-standard residue; d: D form. hArg = N=C(N)NCCCC[C@H](N)C(=O)O; Mpa = O=C(O)CCS
system: CP305; experiment: qHTS profiling for inhibitors of Plasmodium falciparum proliferation (AID 504749);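 note: 0% = DMSO vehicle and full inhibition = artemisinin control; nearly all actives have a fitted effect of over 60% in size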; conditions: P. falciparum in erythrocytes, SYBR Green DNA, 72 h; series mostly up to 28.7 µM; activity, negative = inhibition: at the top concentration
In short: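 P. falciparum-infected erythrocytes (0.3% parasitemia, 2.5% hematocrit final) were exposed to compounds for 72 h at 37 C in 5% CO2, then lysed with SYBR Green buffer overnight at room temperature; parasite DNA fluorescence was normalized to artemisinin and DMSO controls.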

Structure (SMILES) | activity, negative = inhibition
O=C(Cn1ccnc1[N+](=O)[O-])NCCO | -2.91%
Cc1c(C)c2c(c(C)c1OC(=O)c1cccnc1)CC[C@@](C)(CCC[C@H](C)CCC[C@H](C)CCCC(C)C)O2 | -0.967%
COc1ccc2cc(CCC(C)=O)ccc2c1 | 4.98% [at 12.8 µM]
CN(C/C=C/C#CC(C)(C)C)Cc1cccc2ccccc12 | 2.64%
CCN(CC)CCc1nc(-c2ccccc2)no1 | 0.029% [at 12.8 µM]
COc1nccnc1NS(=O)(=O)c1ccc(N)cc1 | 2.82%
Cn1c([N+](=O)[O-])cnc1COC(N)=O | 5.43%
COC(=O)c1ccc(O)cc1 | -0.461%
CC[N+](CC)(CC(=O)Nc1c(C)cccc1C)Cc1ccccc1 | 3.13%
CC1CCN(CCCC(=O)c2ccc(F)cc2)CC1 | -15.5%
COc1ccccc1OC(=O)Oc1ccccc1OC | 11.4%
CN1CCCN=C1COC(=O)C(O)(c1ccccc1)C1CCCCC1 (stereo not drawn) | -4.79%
O=C(/C=C/c1ccccc1)OCc1ccccc1 | 1.17%
Cc1c(Cn2ccnc2)c2ccccc2n1CCC(=O)O | 3.72%
NC(=O)[C@@H]1CSSCCC(=O)N[C@@H](CCCCN=C(N)N)C(=O)NCC(=O)N[C@@H](CC(=O)O)C(=O)N[C@@H](Cc2c[nH]c3ccccc23)C(=O)N2CCC[C@H]2C(=O)N1 ([Mpa][hArg]GDWPC-NH2; disulfide 1-7) | -4.69%
N[C@@H](Cc1ccc(O)cc1)C(=O)O | 4.44%
CC1CCc2cc(F)cc3c(=O)c(C(=O)O)cn1c23 (stereo not drawn) | -8.03%
C[C@@H]1O[C@@H](OC[C@H]2O[C@@H](Oc3c(-c4ccc(O)c(O)c4)oc4cc(O)cc(O)c4c3=O)[C@H](O)[C@@H](O)[C@@H]2O)[C@H](O)[C@H](O)[C@H]1O | -2.2%
